Inhibition data for 26 compounds are collected here from PubChem BioAssay AID777 (Sanford-Burnham Center for Chemical Genomics, 2007).

For orientation: inhibition means the drop in the measured response relative to a control, in per cent.

Screen size: about 96,000 compounds; about 19,000 (20%) were called active.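 The calls were made as follows: active = blocking of liver enzyme CYP2C9 beyond about 50% at 5 µM (limit read from the data); inactive = the rest.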 The list is a sample of the results.

Cytochrome P450 2C9 (Homo sapiens), sequence (P11712 whole entry, looked up): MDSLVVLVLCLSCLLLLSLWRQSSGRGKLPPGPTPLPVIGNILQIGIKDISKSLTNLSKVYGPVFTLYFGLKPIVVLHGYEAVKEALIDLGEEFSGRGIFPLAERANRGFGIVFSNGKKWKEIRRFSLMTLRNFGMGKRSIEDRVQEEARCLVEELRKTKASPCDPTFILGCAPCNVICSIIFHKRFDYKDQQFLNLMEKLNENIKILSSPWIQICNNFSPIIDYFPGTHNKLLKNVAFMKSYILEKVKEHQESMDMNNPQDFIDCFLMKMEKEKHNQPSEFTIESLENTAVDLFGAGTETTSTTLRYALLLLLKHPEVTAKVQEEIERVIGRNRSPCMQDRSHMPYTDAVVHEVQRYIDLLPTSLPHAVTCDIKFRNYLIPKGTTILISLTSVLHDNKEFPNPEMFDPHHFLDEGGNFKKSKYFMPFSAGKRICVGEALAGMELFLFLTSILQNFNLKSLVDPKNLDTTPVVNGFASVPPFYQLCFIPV

This assay has as its target Cytochrome P450 2C9 (Homo sapiens) (UniProt P11712). The assay is described as follows: blockers of cytochrome P450 2C9 activity – biochemical, luminescence, ADME assay, primary screen (AID 777). To be noted: CYP2C9 Supersomes, luciferin-H conversion, at 5 µM, stronger effect = higher value.
In the case of `COc1ccc(Nc2cc(=O)oc3ccccc23)cc1`, the inhibition is -27.6% (inactive).

Consider `CCCOc1ccc(N2C(=O)CC(N(CCc3ccc(S(N)(=O)=O)cc3)C(C)=O)C2=O)cc1` (stereo unspecified), for which the inhibition was -11.4% (inactive).

Consider `O=C(O)C1CCN(C(=O)OCc2ccccc2)CC1`, for which the inhibition is 5.6% (inactive).

As to `COc1ccc(-c2cc(C(=O)NCc3ccco3)no2)cc1OC`, the inhibition was -47% (inactive).

Regarding `COc1ccc(Cn2nnc3c(=O)[nH]c(C4CCN(C(=O)c5ccccc5Cl)CC4)nc32)cc1`, the inhibition is 79.7% (active).

Take `C/C(N)=C(\C#N)C(=O)NCCc1ccccn1`: the inhibition was -7.1% (inactive).

For `COc1ccc(Cc2nnc(NC(=O)Cc3cccs3)s2)cc1`, the inhibition was 24.4% (inactive).

On to `Cc1ccc(Cn2nnc3c(=O)n(CC(=O)N4CCCCC4)cnc32)cc1`, for which the inhibition is -4.1% (inactive).

As to `Cc1ccc(-c2noc(CSc3nnc(-c4ccccc4)n3C)n2)cc1`, the inhibition is 88.3% (active).

With `CNC(=O)CSc1nnc(CCc2ccccc2)n1-c1ccccc1`, the inhibition is -17.6% (inactive).

As for `CS(=O)(=O)N(CC(O)Cn1c2ccccc2c2ccccc21)c1cccc2ccccc12` (stereo unspecified), the inhibition was 99.6% (active).

Turning to `CC(C)C(c1nnnn1Cc1ccccc1)N1CCC(C(N)=O)CC1` (stereo unspecified), the inhibition was 10.7% (inactive).

Consider `O=C(NCc1ccco1)C1CCCN(S(=O)(=O)c2ccccc2)C1` (stereo unspecified), for which the inhibition was 30.4% (inactive).

Take `COc1ccc(-c2nc(CS(=O)CC(=O)N3CCc4ccccc4C3)c(C)o2)cc1` (stereo unspecified): the inhibition was 40.4% (inactive).

In the case of `Cc1ccc(C(c2nnnn2CS(=O)(=O)c2ccc(C)cc2)N2CCC(C)CC2)cc1` (stereo unspecified), the inhibition was -18.8% (inactive).

On to `COc1ccc(C2C=C(c3ccc(Br)cc3)Nc3nc(NS(C)(=O)=O)nn32)cc1` (stereo unspecified), for which the inhibition was -11.7% (inactive).

As to `COc1c(Cl)cc(C(=O)Nc2ccc(Cl)cn2)cc1Cl`, the inhibition is -12.2% (inactive).

Consider `COc1ccc(C2C(C#N)=C(/N=C/N3CCOCC3)OC3=C2C(=O)CC(C)(C)C3)cc1OC` (stereo unspecified), for which the inhibition is 69% (active).

As for `O=S(=O)(c1ccc(Sc2nnc3ccccn23)nc1)N1CCOCC1`, the inhibition is -4.9% (inactive).

As for `Cn1c(=NC(=O)CSCC(=O)N2CCOCC2)sc2ccccc21`, the inhibition is -13.1% (inactive).

For `Cc1cccc(NC(=O)c2sc3nc4c(c(-c5ccco5)c3c2N)CCC4)c1`, the inhibition was 17.9% (inactive).

For `COc1ccc(C(=O)CN(C(=O)c2ccc(Cl)cc2)N2C(=O)c3ccccc3C2=O)cc1`, the inhibition is 49.5% (inactive).

In the case of `O=C(CNCCO)NC12CC3CC(CC(C3)C1)C2`, the inhibition is -6% (inactive).

For `CCS(=O)(=O)N1CCC(C(=O)N2CCN(c3ccccc3)CC2)CC1`, the inhibition is 9.9% (inactive).

Consider `CC(CN1CCCCC1)OC(=O)c1ccccc1Cl` (stereo unspecified), for which the inhibition was 9.2% (inactive).

For `CCOc1ccc(CCNC(=O)C2CCN(c3ccc(N4CCOCC4)nn3)CC2)cc1OCC`, the inhibition was 14% (inactive).
